LYPLA2 inh: counter-screen for PME1 inhibitors: inhibitors of human LYPLA2. recombinant LYPLA2, FP-Rh probe fluorescence polarization. inhibition, % at 5.9 µM. O95372. AID 2177. 320,000 compounds, 0.38% hits;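 active means inhibition above the screen-wide mean plus 3 SD, limit set per campaign, cut at about 26% in these data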
PME-1 inh: blocks human protein phosphatase methylesterase 1. Q9Y570. recombinant PME-1, FP-Rh probe fluorescence polarization. inhibition, % at 5.9 µM. 320,000 compounds, 0.53% hits. AID 2130;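 active means inhibition above the campaign mean of all compounds plus 3 SD, cut at about 26% in these data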;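 further: competitive labeling of PME-1 active site by serine hydrolase directed probe; inhibitors block probe labeling so polarization falls and inhibition rises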
Target sequence (Q9Y570 whole entry, looked up): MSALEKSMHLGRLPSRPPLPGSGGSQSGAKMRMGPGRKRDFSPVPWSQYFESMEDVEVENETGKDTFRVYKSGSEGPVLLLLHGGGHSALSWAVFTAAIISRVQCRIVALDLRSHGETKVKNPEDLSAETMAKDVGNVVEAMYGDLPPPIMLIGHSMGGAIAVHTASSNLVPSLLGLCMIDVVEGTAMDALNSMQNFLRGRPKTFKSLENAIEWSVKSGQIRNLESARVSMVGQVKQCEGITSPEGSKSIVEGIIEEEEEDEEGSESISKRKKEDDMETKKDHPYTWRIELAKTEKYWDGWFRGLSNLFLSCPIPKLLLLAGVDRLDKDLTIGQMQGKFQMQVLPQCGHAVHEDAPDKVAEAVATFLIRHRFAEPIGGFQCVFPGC
LYPLA1 counter: counter-screen for PME1 inhibitors: inhibitors of human LYPLA1; O75608; recombinant LYPLA1, FP-Rh probe fluorescence polarization; inhibition, % at 5.9 µM; 320,000 compounds, 0.16% hits; AID 2174;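 active means inhibition above the mean of all tested compounds plus 3 SD, set per campaign, cut at about 14% in these data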;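 further: inhibitors block serine hydrolase probe labeling of LYPLA1 so polarization falls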
Target sequence (O75608 whole entry, looked up): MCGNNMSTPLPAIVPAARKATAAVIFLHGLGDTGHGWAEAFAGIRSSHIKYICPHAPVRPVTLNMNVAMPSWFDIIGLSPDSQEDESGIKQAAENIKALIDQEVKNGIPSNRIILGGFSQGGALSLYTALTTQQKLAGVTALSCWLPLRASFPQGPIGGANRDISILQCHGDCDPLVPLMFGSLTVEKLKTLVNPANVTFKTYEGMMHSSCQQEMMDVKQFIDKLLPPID
PREPL inh: inhibitors of human prolyl oligopeptidase-like enzyme PREPL. Q4J6C6. recombinant PREPL, fluorescence polarization activity-based probe. inhibition, % at 5.96 µM. 320,000 compounds, 0.68% hits
Fam108B counter: counter-screen for RBBP9 inhibitors: inhibitors of mouse Fam108B; 300,000 compounds, 0.33% hits; inhibition, % at 9.51 µM; AID 1947; recombinant Fam108B, FP-Rh probe fluorescence polarization;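 active means inhibition above the screen mean inhibition plus 3 SD, computed separately per campaign, cut at about 18% in these data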;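 further: inhibitors lower polarization as less probe binds the enzyme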
PREPL inh cf: confirmation of human PREPL enzyme inhibitors; AID 2803; recombinant PREPL, fluorescence polarization activity probe; shares compounds with PREPL inh; 2,000 compounds, 67% hits; inhibition, % at 5.96 µM
A number is an active result; n = inactive; x = not tested or not shown. Rows were chosen to be rich in hits. Some 1.3% of all compounds tested hit in one or more screens of this group. Unless noted, no stated cut-off is given here; in the data, active means inhibition above about 43%; inactive means the rest.

SMILES	LYPLA2 inh	PME-1 inh	LYPLA1 counter	PREPL inh	Fam108B counter	PREPL inh cf
c1ccc(N2CCN(c3cnc4ccccc4n3)CC2)cc1	n	n	n	n	n	x
CCn1c(CC(=O)Nc2ccc(F)cc2)nnc1SCC(=O)Nc1nnc(C)s1	n	n	n	n	n	x
Nc1c(Cl)ncnc1N/N=C/c1ccc2ccccc2n1	n	n	n	64.2	n	53.3
Cn1cnc(C(=O)N2CCN(c3ccccc3)CC2)c1C(=O)N1CCN(c2ccccc2)CC1	n	n	n	45.1	x	n
Cc1ccc(NS(=O)(=O)c2ccc(C(=O)Nc3nncs3)cc2)cc1	x	x	x	45	x	n
Cc1ccccc1OCc1nnc(SCC(=O)Nc2ccc(N3CCOCC3)c(Cl)c2)n1C	n	n	n	50.9	n	57.7
COc1cc(CC(NC(C)=O)C(=O)NC2CCN(S(=O)(=O)c3ccc(NC(C)=O)cc3)CC2)cc(OC)c1 (stereo not drawn)	n	n	n	n	n	x
CN1CCN(CCCN2c3ccccc3Sc3ccc(Cl)cc32)CC1	n	n	n	63.1	n	55.5
Cc1nc([N+](=O)[O-])cn1CC(=O)c1ccccc1	n	n	n	n	n	x
CCC(C)[C@H](NC(=O)N1CC(=O)Nc2ccccc21)C(=O)N[C@H](C(=O)O)c1ccccc1 (stereo partly drawn)	n	n	n	n	n	x
COc1ccc(CN2CCN(c3cc(C)nc4c5c(C)cc(C)nc5nn34)CC2)cc1F	n	n	n	46.2	n	n
CCn1c(CSc2ncn[nH]2)nc2cc(C(=O)O)ccc21	n	n	n	n	n	x
CN1Cc2c(N3CCOCC3)nc3sc(C(=O)c4ccccc4)c(N)c3c2CC1(C)C	n	n	n	61	n	64
Cc1ccccc1NC(=O)C(C#N)Cc1cccnc1 (stereo not drawn)	n	n	n	70.3	n	n
COc1ccc2nc(-n3c(C)ccc3C)sc2c1	n	n	n	n	n	x
COc1ccc(N=C2O/C(=C/c3sc(=S)n(CC4CCCO4)c3O)N=C2C#N)cc1 (stereo not drawn)	n	n	n	n	n	x
COc1cc(NC(=O)C[n+]2ccc(C(=O)c3ccccc3)cc2)cc(OC)c1	x	x	x	49.2	x	n
CC(C)C[C@@H]1CN=C(N)N1C[C@@H]1CCCN1C[C@@H](C(C)C)N1C[C@@H](Cc2ccccc2)N(CCc2ccc(Cl)c(Cl)c2)C1=N	x	x	x	70	x	64
COc1cc2c(cc1OC)C(Cc1ccc(O)c(Oc3ccc(C[C@H]4c5cc(OC)c(OC)cc5CCN4C)cc3)c1)N(C)CC2 (stereo partly drawn)	x	x	x	45.4	x	51.7
c1ccc(CN2CCN(c3nc(N4CCOCC4)c4ccccc4n3)CC2)cc1	n	n	n	46.1	n	n
Cc1noc(C)c1S(=O)(=O)N(C)C[C@H]1Oc2c(NC(=O)Nc3ccc(C(F)(F)F)cc3)cccc2C(=O)N([C@H](C)CO)C[C@@H]1C	x	x	x	52.4	x	59.0
CC1=NCC(C)c2c1[nH]c1ccccc21 (stereo not drawn)	n	n	n	44.6	n	n
CNC(C)C(=O)NC(C(=O)N1CCCC1C(=O)Nc1ccc2ncccc2c1)C(C)C (stereo not drawn)	n	n	n	n	x	x
N#Cc1ccc(Oc2ncccn2)cc1	n	n	n	n	n	x
COc1cc(/C=C2\C(=N)N3N=C(N4CCOCC4)SC3=NC2=O)ccc1OC(=O)c1ccccc1	n	n	n	n	n	x
SMILES	LYPLA2 inh	PME-1 inh	LYPLA1 counter	PREPL inh	Fam108B counter	PREPL inh cf
N=C1/C(=C\c2ccc(OC(=O)c3ccccc3Cl)cc2)C(=O)N=C2SC(N3CCOCC3)=NN12	n	n	n	53	n	n
O=S(=O)(c1ccc(C2CCCCC2)cc1)N1CCCC1	n	n	n	n	n	x
C#CCOCCOCCOCCNc1nc(N2CCN(C(=O)CCCCCCCCCCNC(=O)[C@H]([C@@H](C)CC)n3cc(CCCCCN)nn3)CC2)nc(N2CCN(C(=O)CCCCCCCCCCNC(=O)[C@H](CO)n3cc(CCCCCN)nn3)CC2)n1	n	n	n	50	n	51
CC(C)(C)NC(=O)NC(=O)C[n+]1ccc(Cc2ccc([N+](=O)[O-])cc2)cc1	n	n	n	n	n	x
CN(C)c1ccc(CNc2ccc3c(c2)ncn3C(C)(C)C)cc1	n	n	n	43.4	n	n
Cc1occc1-c1nnc(SCc2nc3ccccc3c(=O)n2CC#N)n1C	n	n	n	43.2	n	n
O=C(NCc1nc2ccccc2[nH]1)c1cccc(S(=O)(=O)N2CCCC2)c1	n	n	n	n	n	x
CC(C)Cn1cc(C(=O)N2CCN(c3ccccn3)CC2)c2c3ccccc3n(C)c2c1=O	n	n	n	51	n	n
CCCCN1CC(=O)N2[C@H]3c4ccccc4OC[C@@H]3[C@H](C(=O)OCC)[C@]2(C)C1=O	x	x	x	n	x	x
C#CCOCCOCCOCCNc1nc(N2CCN(C(=O)CCCCCCCCCCNC(=O)Cn3cc(C[C@@H](C)O)nn3)CC2)nc(N2CCN(C(=O)CCCCCCCCCCNC(=O)[C@H](CCCN=C(N)N)n3cc(C[C@@H](C)CC)nn3)CC2)n1	n	n	n	48	n	n
O=Cc1ccccc1OCCOc1ccc([N+](=O)[O-])cc1	n	n	n	43	n	n
O=C(OC1CCN(c2ccc([N+](=O)[O-])cc2)CC1)c1ccccc1	n	n	n	n	n	x
COc1cccc(/C=C2\Sc3ccc(C(=O)NCc4cccnc4)cc3N(C)C2=O)c1	n	n	n	n	n	x
Cc1ccc(NC(=O)CCC(=O)OCC(=O)c2ccc(Oc3ccc([N+](=O)[O-])cc3)cc2)cc1	n	n	n	n	n	x
Clc1ccc(C2=C3CCCCn4c(-c5ccccc5)c[n+](c43)C2)cc1	n	n	n	50.0	n	n
Cc1ccc(C(=O)c2c[nH]c3c(F)cc(F)cc3c2=O)cc1	n	n	n	n	n	x
Fc1ccc(CN2CCCN(Cc3nc(-c4ccc5c(c4)OCO5)no3)CC2)cc1	n	n	n	n	n	x

Bioassay records (PubChem)
